Laboratory results as given in PubChem BioAssay (EPA / NIEHS).
Results filed as inconclusive are left out. The source made the active and inactive calls. Rule for the calls: active = hit-call score of the fitted dose curve at least 0.9, where 1 is the maximum; inconclusive = response in the unintended direction; inactive = score below 0.9.

What follows are molecules tested against rabbit Imidazoline 2 Central (I2C), CKB (gene 100009085) (UniProt P00567) (assay: NVS_ENZ_rabI2C: NovaScreen (NVS) Enzymatic Assay for rabbit Imidazoline 2 Central (I2C) (AID 2283228)).
Sequence of rabbit Imidazoline 2 Central (I2C), CKB (gene 100009085) (P00567 whole entry, looked up): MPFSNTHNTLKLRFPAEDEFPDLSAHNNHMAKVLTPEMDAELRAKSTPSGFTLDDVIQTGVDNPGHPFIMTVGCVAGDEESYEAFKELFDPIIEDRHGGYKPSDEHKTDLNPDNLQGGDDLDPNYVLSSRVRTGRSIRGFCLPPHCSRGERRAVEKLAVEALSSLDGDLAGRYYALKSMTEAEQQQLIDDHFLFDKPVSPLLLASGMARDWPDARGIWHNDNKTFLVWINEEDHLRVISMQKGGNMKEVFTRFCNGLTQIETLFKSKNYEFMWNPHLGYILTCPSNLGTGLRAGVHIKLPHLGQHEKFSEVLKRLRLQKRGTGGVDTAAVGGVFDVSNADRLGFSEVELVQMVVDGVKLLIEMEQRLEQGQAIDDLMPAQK
Outline: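 Rabbit brain membranes, cell-free; readout by filter-based scintillation counting 1.5 hours after dosing, loss of signal vs DMSO. Initial duplicate test at 25 uM, then concentration-response with 50 uM top concentration.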

SMILES | outcome | AC50
CC(C)C(=O)Nc1ccc([N+](=O)[O-])c(C(F)(F)F)c1 | inactive | 
Cc1nccn1-c1ccc(Sc2cccc(C3(C(N)=O)CCOCC3)c2)cc1 |  | 9.43 µM (active)
COc1cc(C(C)C)c2c(c1)S(=O)(=O)N(COc1cc(=O)n3cccc(OCCN4CCCCC4)c3n1)C2=O | inactive | 
c1ccc2ncccc2c1 |  | 6.6 µM (active)
NC(=O)N(O)[C@@H]1COc2cc(OCc3ccccc3)ccc21 |  | 19.9 µM (active)
O=C(O)c1cccc(C[C@@H]2COc3ccc(OCc4nc5cc(F)ccc5s4)cc3[C@@H]2O)c1 | inactive | 
